Screening data deposited in PubChem by several laboratories.
MLLE-PAM2 inh: blocks PAM2 peptide binding to the PABP1 MLLE domain; GST-MLLE / FITC-PAM2 fluorescence polarization; inhibition, % at 20 µM; 360,000 compounds, 0.36% hits; in the data active = inhibition above about 35%, passing the limit was not always enough
eIF4H inh: inhibitors of RNA binding by human eIF4H; 290,000 compounds, 0.94% hits; eIF4H fluorescence polarization binding assay; Q15056; inhibition, % at 35 µM;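 also: calls also rest on retests at 20 µM and on dose response follow-up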
MEX-5 binding: C. elegans MEX-5 TCR-2 RNA binding activity | Q9XUB2 | MEX-5/FITC-TCR2 RNA binding, fluorescence polarization; stronger effect = lower value | activity score (negative = inhibition of binding), % at 10 µM | 300,000 compounds, 0.38% hits | AID 1832;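 active = inhibition past about -25% in most replicates, and total fluorescence under double the plate's negative control median, limit read from the data; inconclusive = replicates evenly split on the limit, or fluorescence at least double controls; inactive = too little inhibition in most replicates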
EBV gp42 inh: blocks Epstein-Barr virus glycoprotein 42 binding. Q1HVG2. Fluorescence polarization binding assay, mP read-out. inhibition, % (tested at 21.74 µM). 220,000 compounds, 0.42% hits. AID 1085; in the data active = inhibition above about 50%
Target sequence (Q1HVG2 whole entry, looked up): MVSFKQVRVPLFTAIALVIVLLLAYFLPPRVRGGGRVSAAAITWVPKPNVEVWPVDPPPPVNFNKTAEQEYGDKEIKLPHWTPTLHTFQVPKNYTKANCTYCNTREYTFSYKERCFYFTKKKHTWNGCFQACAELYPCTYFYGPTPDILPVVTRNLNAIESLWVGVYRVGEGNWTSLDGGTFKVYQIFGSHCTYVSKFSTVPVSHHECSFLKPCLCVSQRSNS
PABP FP inh: blocks human PABP binding to poly(A) RNA; P11940; fluorescence polarization; calls only at 35 µM; 290,000 compounds, 1% hits; AID 2014;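 also: calls also rest on retests at 20 µM and on dose response follow-up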
Hits are given with their value; i = inactive; ? = inconclusive; nt = not tested or not shown; + = active, no number; ! = not confirmed by another sample. Hits are enriched below; roughly 1.8% of the tested compounds scored in any of these assays. Unless noted, no rule for the calls is given here.

SMILES | MLLE-PAM2 inh | eIF4H inh | MEX-5 binding | EBV gp42 inh | PABP FP inh
Nn1c(SCC(=O)NC2CCCC2)nnc1C(F)(F)F | i | nt | nt | nt | nt
O=C(O)CSc1cc(NS(=O)(=O)c2ccc(Br)cc2)c2ccccc2c1O | 46 | i | -71 | nt | i
CC(=O)C1=C(O)C(=O)N(c2cccc(C(=O)O)c2)C1c1ccc(F)cc1 (stereo not drawn) | i | ? | i | i | +
CCCCC1=CC2=C(c3ccco3)C(=O)C(C)(OC(=O)c3ccc(OC)cc3)C(=O)C2=CN1C1CC1 (stereo not drawn) | i | ? | -59 | i | ?
Cc1ccc(C(=O)N/N=C/c2cccc(OC(=O)/C=C/c3ccco3)c2)cn1 | i | 86 | i | i | i
COC(=O)CCCC1=CC2=C(c3ccccc3)C(=O)C(C)(OC(=O)C3CCCC3)C(=O)C2=CN1CCN1CCOCC1 (stereo not drawn) | 40 | i | i | i | i
CC(=O)N/N=C/c1cc(C(C)C)cc(/C=N/NC(C)=O)c1O | i | ? | i | 71 | ?
COc1ccc(Cl)cc1-c1cc(C(=O)Nc2ccc(C)c(NS(C)(=O)=O)c2)[nH]n1 | i | nt | nt | nt | nt
Cc1cc(/C([O-])=C(/C(=S)Nc2ccc(F)cc2)[n+]2ccccc2)c(C)n1-c1ccc(F)cc1 | i | 67 | i | i | i
Cc1cccc(C(=O)N[C@H](C(=O)OCc2cc(=O)n3c(n2)sc2ccccc23)C(C)C)c1 | i | 85 | i | i | +
COc1ccc(CCn2c(=N)c(C(=O)NC3CCCCC3)cc3c(=O)n4ccccc4nc32)cc1 | i | i | -45 | nt | i
CCc1ccc(/C=C2\SC(=S)N(CCCC(=O)NC3=NCCS3)C2=O)cc1 | i | nt | nt | nt | nt
CN(C=[N+](C)C)c1cccc2c1C(=O)c1ccccc1C2=O | 86 | ? | -28 | i | i
CCN(CC)C(=O)CCn1nc(-c2ccc(C)cc2)c2ccccc2c1=O | i | i | i | nt | i
CCN(CC)S(=O)(=O)c1ccc(N2CCOCC2)c(NC(=O)CCC2CCCCC2)c1 | 39 | i | i | i | i
C=CCN1C(=O)C2(NNc3ccccc3O2)c2ccccc21 (stereo not drawn) | i | 101 | i | i | +
Cc1cccn2c(=O)c3cc(C(=O)NCC4CCCO4)c(=N)n(CCN4CCOCC4)c3nc12 (stereo not drawn) | i | i | i | i | i
Cc1ccc(C(=O)N/C(=C/c2ccco2)C(=O)O)cc1 | i | 87 | i | i | +
O=C(c1ccc(C(=O)N2CCCc3ccccc32)s1)N1CCCc2ccccc21 | i | i | i | i | i
COc1ccc(-c2nc3oc4cc(OC)ccc4c(=O)c3c(=O)n2Cc2ccco2)cc1 | i | i | i | i | i
Cc1cccc(C(=O)Oc2ccc(/C=N/NC(=O)c3ccncc3)cc2)c1 | i | i | i | i | i
Clc1ccc(-c2nc3ncccn3c2Nc2ccc3c(c2)OCO3)cc1 | i | 61.1 | i | i | +
Cc1ncc([N+](=O)[O-])n1CC(C)O (stereo not drawn) | i | ? | i | i | +!
COc1ccc(CCn2c(=N)c(C(=O)NC3CCCC3)cc3c(=O)n4cccc(C)c4nc32)cc1 | i | i | i | nt | i
COc1ccc(NC(=O)c2cc(C3CCCCN3S(=O)(=O)c3ccccc3)on2)c(C)c1 (stereo not drawn) | i | nt | nt | nt | nt
SMILES | MLLE-PAM2 inh | eIF4H inh | MEX-5 binding | EBV gp42 inh | PABP FP inh
Cc1ccc(Cl)cc1NC(=O)CSc1sc2c(O)cc(=O)[nH]c2c1C#N | i | i | i | nt | i
Cc1cccc(-n2nc(C)c3c(C(=O)O)cc(-c4cccs4)nc32)c1 | i | i | i | i | i
CCCCCNc1nc(N2CCCC2)c2c(c1C#N)CCN(C)C2 | i | 59.4 | i | i | +
CN1C=CC2=C(C#N)C(N)C(C#N)(C#N)[C@H](c3ccccc3)[C@H]2C1 (stereo partly drawn) | 48 | ? | ? | i | i
CC1(C(=O)NS(=O)(=O)c2ccc(Cl)cc2)CCN1C(=O)c1ccco1 (stereo not drawn) | i | nt | nt | nt | nt
CCN1CCC(NCCc2ccc(F)cc2)CC1 | i | i | i | nt | i
COc1ccc(S(=O)(=O)N=N/C=C2\C=CC=CN2O)cc1OC | i | nt | nt | nt | nt
CC(C)(O)C(=O)N=Nc1c(O)[nH]c2ccccc12 | i | i | i | i | i
CSc1ccc(CN2CCC(C)(Oc3ccc(C(C)=O)cc3)C2)cc1 (stereo not drawn) | i | nt | nt | nt | nt
O=Nc1ccc(NOC(=O)c2ccccc2)cc1 | i | i | i | i | i
COC(=O)C1=NN(C(=O)c2cccc(Br)c2)C(O)(c2ccc(Cl)cc2)C1 (stereo not drawn) | i | 58 | i | i | i
Cc1ccc(-c2c3c([nH]c(=S)c2C#N)CCCC3)o1 | i | 55.6 | i | i | +
N=c1oc2ccc3ccccc3c2cc1-c1nc(-c2ccccc2)cs1 | i | i | i | 66 | i
C=CCc1cccc(C=Nc2ccc(Br)cc2)c1O | i | i | i | i | i
N#Cc1c(/N=C/c2ccco2)sc2c1CCC2 | i | i | i | i | i
CC(C)CN(CC(C)C)C1=N/C(=C\c2ccco2)C(=O)N1c1ccccc1 | i | i | i | i | +
O=C1CCC(=O)N1c1nc2n(n1)C(c1ccccc1)C=C(c1ccc(Br)cc1)N2 (stereo not drawn) | i | i | i | 51 | i
OC[C@@H]1CN(Cc2cccnc2)C[C@H](n2cnc3c(NC4CCCC4)ncnc32)O1 | i | nt | nt | nt | nt
COc1ccc(OCC(=O)NC(=S)Nc2ccc(S(=O)(=O)Nc3cc(OC)nc(OC)n3)cc2)cc1 | 48.6 | i | i | i | i
CC1(C(=O)Nc2ccc(Cl)c(Cl)c2)CCN1C(=O)Cc1ccc(-c2ccccc2)cc1 (stereo not drawn) | i | nt | nt | nt | nt
CC(=O)N1CCN(c2cc(-c3ccccc3)nc3cc(-c4cccc(Cl)c4)nn23)CC1 | i | nt | nt | nt | nt
COc1ccccc1Cc1c(C(C)(C)C)nc2c3ccccc3ccn12 | i | nt | nt | nt | nt
CCC(C)n1c(SCC(=O)NC2CC2)nc2ccccc2c1=O (stereo not drawn) | i | nt | nt | nt | nt
COc1ccc(-c2cc(-c3cccs3)c(C#N)c(SCC(=O)NCc3ccco3)n2)cc1 | i | 55 | nt | i | i
COC(=O)CCC(=O)OC1(C)C(=O)C=C2C=C(C3CC3)N(c3ccc(CO)cc3)C=C2C1=O (stereo not drawn) | nt | nt | -36 | nt | nt
SMILES | MLLE-PAM2 inh | eIF4H inh | MEX-5 binding | EBV gp42 inh | PABP FP inh
COc1ccc(/C=C2\Sc3ccc(C(=O)N4CCCC4)cc3N(C)C2=O)cc1OC | 38.2 | nt | i | nt | nt
CCNC(=O)C1(C)CCCN(Cc2ccc3ccccc3c2Br)C1 (stereo not drawn) | i | nt | nt | nt | nt
C=CCNc1ncnc2c1ncn2[C@H]1CN(Cc2cccc3ccccc23)C[C@@H](CO)O1 | i | nt | nt | nt | nt
O=C1C(F)=CC(COC(c2ccccc2)(c2ccccc2)c2ccccc2)OC1n1cc(F)c(=O)[nH]c1=O (stereo not drawn) | i | nt | nt | nt | nt
CC(=O)c1cccc(NC(=S)NC(=O)c2cccc(Cl)c2)c1 | i | i | i | i | i
Cc1nnc(NC(=O)c2cc(-c3ccco3)nc3ccccc23)s1 | i | nt | i | nt | nt
CC(=O)c1ccc2c(c1)C1C=CCC1C(C(=O)O)N2 (stereo not drawn) | i | 101 | nt | i | +
O=C(NC(=S)N1CCN(Cc2ccc3c(c2)OCO3)CC1)c1ccc(Cl)cc1 | i | i | nt | i | i
